A selection: hits, their analogues and other compounds. The true share with any hit is near 2.1%.
EWS-Fli block: inhibitors of EWS/Fli oncoprotein transcriptional activity | A673 NR0B1-luciferase reporter, viability-normalised | inhibition, % at 12.6 µM | AID 651661 | actives 0.67% (n = 350,000);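 active means mean inhibition of at least 50% after viability correction, with every replicate also passing that limit; inconclusive means mean reaches 50% but only one of two replicates passes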;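 further: firefly luciferase signal divided by Alamar Blue viability fluorescence both relative to DMSO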
CF NFkB inh: blocks PAF-induced NF-kB reporter in cystic fibrosis cells; actives 0.86% (n = 360,000); KKLEB NF-kB-GFP reporter, GFP fluorescence overnight; AID 588850; inhibition, % at 5 µM;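 active means at least 50% inhibition at 5 µM, scaled per plate between neutral and stimulator controls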;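 further: PAF is a Pseudomonas aeruginosa culture filtrate used as stimulus; plate controls were PAF-stimulated DMSO wells for no effect and unstimulated DMSO wells for full effect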
KKLEB cytotox: CF airway cell cytotoxicity counter-screen; KKLEB CF airway cells viability, ATPlite luminescence, overnight; active compounds read low; cells stimulated with P. aeruginosa culture filtrate; AID 602141; activity change (cytotoxicity), % at 5 µM; actives 0.36% (n = 360,000);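 active means corrected activity change at or below -50% at 5 µM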
HIF-2a inh: HIF-2a inhibition; actives 0.72% (n = 360,000); 786-0 RCC cells HIF-2a reporter, luciferase luminescence, overnight; inhibition, % at 18.8 µM; AID 624352;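 active means inhibition of the luminescence signal of 40% or more relative to plate controls, in a single-dose primary screen at 18.75 µM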
PAX8 inh HTS: lowers PAX8-driven luciferase in RMG-I cells; RMG-I TPO-luciferase reporter, SteadyGlo, 24 h; inhibition, % at 12.6 µM; actives 1.2% (n = 360,000); AID 652154;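 active means mean replicate inhibition at least 60% with every replicate also reaching 60%; inconclusive means only one of the two criteria is met; inactive means mean below 60% and not all replicates reaching 60%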;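 further: luciferase light reporting Pax8 driven TPO promoter activity; plate controls were median of neutral control wells for no effect and mitoxantrone controls for full effect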
Mdm2-MdmX confirm: confirmation of inhibitors of human Mdm2/MdmX interaction, set 2 | shares compounds with HIF-2a inh | SaOS-2 split-luciferase Mdm2/MdmX complementation, luminescence | inhibition, % at 8 µM | actives 99% (n = 740) | AID 504601;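 active means mean inhibition of the luminescence signal across two replicates at or above 26 percent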
HIF-2a inh conf: HIF-2a inhibition, single concentration confirmation | inhibition, % at 18.8 µM | 786-0 RCC cells, HIF-2a luciferase reporter luminescence, overnight | shares compounds with HIF-2a inh | actives 56% (n = 1,800) | AID 651580;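 active means mean inhibition across four replicates of at least 40 percent at the single tested concentration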
HIF-1a cs: inhibits HIF-1a reporter, a counter-screen for HIF-2a inhibitors; shares compounds with HIF-2a inh; MiaPaCa-2 HIF-1a luciferase reporter, desferoxamine, overnight; inhibition, % at 18.8 µM; actives 72% (n = 1,800); AID 651589;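 active means mean inhibition of the reporter signal across four replicates at the single tested dose of 50% or more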
* marks the source's active call; other numbers are inactive results; u = inconclusive; x = no result shown.

SMILES | EWS-Fli block | CF NFkB inh | KKLEB cytotox | HIF-2a inh | PAX8 inh HTS | HIF-2a inh conf | HIF-1a cs | others
COc1cc(N2CCC(O)CC2)ccc1Nc1nnc(Cl)c(Nc2ccccc2S(C)(=O)=O)n1 | x | 0 | -2 | -1 | x | x | x
OC(c1cc(-c2ccc(C(F)(F)F)cc2)nc(C(F)(F)F)c1)C1CCCCN1 (stereo not given) | 35 | 68* | -70* | 75* | 88* | 5 | 106* | Mdm2-MdmX confirm=103*
CCOc1ccccc1CNC(=O)C1CCN(c2nnc(C)c3c(C)n(-c4ccc(C)cc4)nc23)CC1 | 59* | -48 | -21 | 71* | 79* | 51* | 98*
COC(=O)c1cc(=O)n(Cc2ccco2)c(=Nc2ccc(F)cc2)s1 | x | 40 | -18 | 49* | x | 60* | 97*
O=C(c1ccccn1)N1CC2(C1)[C@@H](c1ccccc1)[C@H](CO)N2Cc1ccc(Cl)cc1 | 2 | x | x | x | x | x | x
CN(C)/C=C1\Oc2ccc3ccccc3c2C1=O | -136 | -20 | 0 | -318 | 16 | x | x
COc1ccccc1-c1cc2nc(C)c(CCC(=O)NCc3ccco3)c(C)n2n1 | 31 | 12 | 5 | 49* | 14 | 55* | 41
CCC(=O)OCCNc1cc(Sc2nccn2C)c2nonc2c1[N+](=O)[O-] | x | 89* | -78* | 91* | 104* | 80* | 105*
C[C@@H]1CN([C@@H](C)CO)C(=O)c2cccc(NS(=O)(=O)c3ccc(Cl)cc3)c2O[C@@H]1CN(C)Cc1ccncc1 | 9 | x | x | x | 24 | x | x
Cc1ccc(S(=O)(=O)Nc2ccc3c(c2)C(=O)N([C@H](C)CO)C[C@H](C)[C@@H](CN(C)C(=O)Nc2ccc(C(F)(F)F)cc2)OCCCC[C@H](C)O3)cc1 | -3 | x | x | x | 41 | x | x
O=C(CCl)N(c1ccccc1)C1CCS(=O)(=O)C1 (stereo not given) | x | 9 | -2 | 31 | 44 | x | x | Mdm2-MdmX confirm=103*
O=C(NC1=C(NC2CCS(=O)(=O)C2)C(=O)c2ccccc2C1=O)c1ccccc1 (stereo not given) | 30 | 79* | -22 | -42 | 96* | x | x | Mdm2-MdmX confirm=93*
Cc1cc(C)n(-c2ncc(C#N)cn2)n1 | 2 | 1 | 14 | 49* | -13 | 4 | -3
C[C@@H]1CN([C@@H](C)CO)C(=O)c2cc(NS(=O)(=O)c3ccccc3)ccc2O[C@@H](C)CCCCO[C@H]1CN(C)Cc1ccc(C(F)(F)F)cc1 | 9 | x | x | x | u | x | x
O=C(C[C@@H]1CC[C@@H]2[C@H](COC[C@@H](O)CN2C(=O)c2ccc3c(c2)OCO3)O1)NCCN1CCCCC1 | -4 | x | x | x | -5 | x | x
O=C(Nc1cc(F)ccc1F)N1CCCCN2[C@H](CO)[C@H](c3ccc(-c4cncnc4)cc3)[C@H]2C1 | x | x | x | x | 1 | x | x
COc1cccc(NC(=O)N2CC3(C2)[C@H](c2ccccc2)[C@H](CO)N3C(=O)C2CC2)c1 | 2 | x | x | x | x | x | x
Cc1ccccc1C1=NC(C(F)(F)F)(C(F)(F)F)c2c(n(C)c(=O)n(C)c2=O)N1 | 2 | 5 | -7 | 5 | 6 | x | x
CC(C)Nc1ccc(Nc2ccnc3cc4ccccc4cc23)cc1 | 36 | -179 | -21 | 55* | 97* | x | x | Mdm2-MdmX confirm=103*
c1ccc(-c2nc(-c3ccccn3)no2)cc1 | x | -4 | -17 | 33 | x | x | x
NCC[C@@H]1CC[C@@H](NS(=O)(=O)Cc2ccccc2)[C@H](CO)O1 | -1 | x | x | x | -6 | x | x
CC(C)(C)c1ccc(C(=O)Nc2ccc(Cl)cc2)cc1 | -120 | -24 | -1 | -175 | 29 | x | x
Cc1nc(SCc2ccc(C(=O)O)cc2)nc2c1CCCC2 | 32 | 0 | 0 | 82* | 1 | 89* | 62*
Cc1ccc(-c2nc(-c3ccccn3)no2)cc1 | x | -6 | -73* | 87* | x | 95* | 94* | Mdm2-MdmX confirm=95*
C[C@H]1CN([C@@H](C)CO)C(=O)c2cc(NC(=O)Nc3ccc(C(F)(F)F)cc3)ccc2O[C@H]1CN(C)Cc1ccncc1 | 23 | x | x | x | 21 | x | x
CCN1CSC(=S)N(Cc2ccc(OC)cc2)C1 | 10 | -8 | 5 | 67* | 13 | -1 | 42

Source: PubChem
